Each sequence was assayed on PPARg:RXRa DBDmut IVT, anti-RXR (DBD mutation: RXRa K156A/R161A, NR concentration 270 nM, RXRa partner concentration 90 nM) (assay: PBM binding z-score (relative to random genomic background probes); higher = stronger binding; sequences stand for … in GC…GCGATTGACAGCGTAGAATGAAGG).
Outline: (§1)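 Probes were double-stranded and carried 34-nt variable regions with direct-repeat seeds, single-nucleotide variants, half-site ablations and random human genomic background sequences, printed on custom Agilent 4×180K protein-binding microarrays. Arrays were incubated 1 h with ligand-free nuclear receptor dimers in PBS pH 7.4, 2% milk, 0.02% Triton X-100, 1 mM DTT, 0.2 mg/mL BSA and 0.4 mg/ml salmon testes DNA. Antibodies against each partner (one per run) detected binding, and scanned fluorescence was regression-normalized. Binding z-scores use the random background probes as reference.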

| Sequence | PBM binding z-score |
| --- | --- |
| CAAACTAGGACAAGAGGTCAAAGTCCGCTTCCCG | 5.17 |
| GGAACAAGGGCAAAGTTGATAGCATCTGTCGACG | 2.8 |
| ACTTACGGGTCAAAGAGGTTATAGCACGCGTATA | 3.17 |
| CCGACTGGGGCATAAGGTTACCAGAAGCCAGCCC | 3.11 |
| ACTATTAGTTGAGACGAGAGCAACCGATAGGTTG | -0.112 |
| TCGAGTAGGTTAGTCAGGGCATTCAGCCAACATA | 1.73 |
| TCGAGTAGGTGAGGGGCATTCAGAATGGCGTCGA | 3.64 |
| ATATGTAGGTTAAGGTTCATTCAGGTTGGTTCGC | 7.08 |
| AGAATGAGGTTATTCGTAGATCAGGGAAGAAAGT | 2.54 |
| GCGACTGGGGCACAGCAGGTTACCATAAGGTTGG | 5.07 |
| GGAACGCGGGCATTCGAGTTGATAGCATGGCGAT | -0.393 |
| CCTACTGGGCTACGAAAGGTCATTGATTCAGTGA | 3.98 |
| ACTTACCGGTCAACGAGGTTATAGCACGCGTATA | 1.22 |
| CTCGAAAGGTCGTGCTCAGGTGAGGATACCAAAC | 0.783 |
| GCTATGAGTTGAAAGGGCAACCGAATGATTCTCG | 0.245 |
| ATTTGTAGGTTAAGGGTCATTCAGGTTGGTTCGC | 6.4 |
| TATTGTAGATCAAGCAGGTTAAGAAAGCCTGAGT | 0.302 |
| CGTCATAGTTCAACTAAGGTAACGTAAAGCACGC | 0.114 |
| TGTCAAAGTTCAAAGGTAACCTAAGTATCCACAC | 0.886 |
| CGTCCATGGTCAGAGAGGTCAGTGAATGCCGAGT | 0.536 |

| Sequence | PBM binding z-score |
| --- | --- |
| ACTCGGAGGACAAAGGTCAGAGGTACGCCAGTGA | 0.77 |
| CTCGAAAGGTCGGTTTAGGTGAGTATACGGATAA | 0.133 |
| TAGCCTAGGTCATGGGGGCCAGTATAGTGTCGGC | 1.91 |
| ATCTCTAGGTAAAAGTTCAGGGAATCCCGAGGAT | 2.01 |
| CTCGAAAGGTCGTGCTCAGGTGTGTATACCAAAC | 0.974 |
| ACTTACGGGTCGACGAGGTTATAGCACGCGTATA | 0.585 |
| AGTCAAAGTTCTCTAGGTAACGTAAGATTCAGCT | 1.68 |
| AGAATGCGGTTATACGTAGATCAGGGAAGAAAGT | -0.0715 |
| AGAATGAGGTTCAGATCAGGGAAACAGAATACAT | -0.151 |
| CCTACTGGGCCATCAGGTCACTGATATCAACGTT | 4.97 |
| CGTCCAAGGTCAGCAGGTTAGTGAAAGCGACGTG | 2.23 |
| CGTCCAAGGTGAATGCTAGGTCAGTGAAAGCATT | 2.03 |
| TGAATGAGGTTATAAGATCAGGGTACGTTGCAAA | 0.889 |
| TCTGCTAGCTCAACGATGGTCAGCTAATCTGCTA | 0.317 |
| TCTTGTAGATCAAGCGGGTTAAGAAAGCCTGAGT | 1.69 |
| ATATGTAGGTTATTGGGTCATTCAGTTTGCGCAT | 7.67 |
| ATCTCTAGGTAACCAGTTCAGTGAAAGAGAGGAC | 3.36 |
| TCTTGTAGACCAAGCAGGTTAAGAAAGCCTGAGT | 1.69 |
| CCTACTGGGCCATTCAGAGCTCATTGATCATATG | 4.75 |
| AGAATGAGGTTATTAAGATCAAGGAATTGCGGTC | 2.9 |

These sequences were tested on PPARg:RXRa IVT, anti-PPARg (NR concentration 270 nM, RXRa partner concentration 90 nM) in the same assay as above.
Outline: as §1

| Sequence | PBM binding z-score |
| --- | --- |
| CAAACTAGGACAAGAGGTCAAAGTCCGCTTCCCG | 5.25 |
| GGAACAAGGGCAAAGTTGATAGCATCTGTCGACG | 3.73 |
| ACTTACGGGTCAAAGAGGTTATAGCACGCGTATA | 3.85 |
| CCGACTGGGGCATAAGGTTACCAGAAGCCAGCCC | 3.13 |
| ACTATTAGTTGAGACGAGAGCAACCGATAGGTTG | -0.0541 |
| TCGAGTAGGTTAGTCAGGGCATTCAGCCAACATA | 1.72 |
| TCGAGTAGGTGAGGGGCATTCAGAATGGCGTCGA | 3.75 |
| ATATGTAGGTTAAGGTTCATTCAGGTTGGTTCGC | 7.48 |
| AGAATGAGGTTATTCGTAGATCAGGGAAGAAAGT | 2.22 |
| GCGACTGGGGCACAGCAGGTTACCATAAGGTTGG | 4.28 |
| GGAACGCGGGCATTCGAGTTGATAGCATGGCGAT | -0.666 |
| CCTACTGGGCTACGAAAGGTCATTGATTCAGTGA | 3.65 |
| ACTTACCGGTCAACGAGGTTATAGCACGCGTATA | 1.9 |
| CTCGAAAGGTCGTGCTCAGGTGAGGATACCAAAC | 1.73 |
| GCTATGAGTTGAAAGGGCAACCGAATGATTCTCG | 0.754 |
| ATTTGTAGGTTAAGGGTCATTCAGGTTGGTTCGC | 7.15 |
| TATTGTAGATCAAGCAGGTTAAGAAAGCCTGAGT | 1.02 |
| CGTCATAGTTCAACTAAGGTAACGTAAAGCACGC | 1.07 |
| TGTCAAAGTTCAAAGGTAACCTAAGTATCCACAC | 4.82 |
| CGTCCATGGTCAGAGAGGTCAGTGAATGCCGAGT | 0.857 |

| Sequence | PBM binding z-score |
| --- | --- |
| ACTCGGAGGACAAAGGTCAGAGGTACGCCAGTGA | 3.42 |
| CTCGAAAGGTCGGTTTAGGTGAGTATACGGATAA | 0.896 |
| TAGCCTAGGTCATGGGGGCCAGTATAGTGTCGGC | 4.23 |
| ATCTCTAGGTAAAAGTTCAGGGAATCCCGAGGAT | 3.72 |
| CTCGAAAGGTCGTGCTCAGGTGTGTATACCAAAC | 2.05 |
| ACTTACGGGTCGACGAGGTTATAGCACGCGTATA | 1.14 |
| AGTCAAAGTTCTCTAGGTAACGTAAGATTCAGCT | 2.51 |
| AGAATGCGGTTATACGTAGATCAGGGAAGAAAGT | -0.172 |
| AGAATGAGGTTCAGATCAGGGAAACAGAATACAT | 0.433 |
| CCTACTGGGCCATCAGGTCACTGATATCAACGTT | 5.45 |
| CGTCCAAGGTCAGCAGGTTAGTGAAAGCGACGTG | 2.41 |
| CGTCCAAGGTGAATGCTAGGTCAGTGAAAGCATT | 2.41 |
| TGAATGAGGTTATAAGATCAGGGTACGTTGCAAA | 1.69 |
| TCTGCTAGCTCAACGATGGTCAGCTAATCTGCTA | -0.338 |
| TCTTGTAGATCAAGCGGGTTAAGAAAGCCTGAGT | 0.202 |
| ATATGTAGGTTATTGGGTCATTCAGTTTGCGCAT | 8.16 |
| ATCTCTAGGTAACCAGTTCAGTGAAAGAGAGGAC | 3.09 |
| TCTTGTAGACCAAGCAGGTTAAGAAAGCCTGAGT | 0.677 |
| CCTACTGGGCCATTCAGAGCTCATTGATCATATG | 3.12 |
| AGAATGAGGTTATTAAGATCAAGGAATTGCGGTC | 2.73 |

— the supplement of paper PMC6555819
